Giardia kill = Giardia lamblia killing; Giardia lamblia trophozoite viability; AID 540267; 340,000 compounds, 0.15% hits; activity change, % at 7.66 µM, hits read low; in the data active means activity change below about -80%; inconclusive means between about -30% and that limit;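 further: parasites exposed to compound for two days anaerobically before the ATP read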
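Luminescent ATP signal served as the viability read-out, measured 15-30 min after adding ATP detection reagent to trophozoites that had been incubated with compounds for 48 hrs at 37 deg C anaerobically at 100 cells/well.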
KCNH2 3.1 block = blocks the human KCNH2 3.1 channel isoform. U2OS KCNH2 3.1, thallium flux FluxOr; stronger effect = lower value. activity change, % (tested at about 1.8 µM). 340,000 compounds, 0.95% hits. AID 720553;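 active means maximum activity change below -70%; inconclusive means maximum activity change from -70% to -50%; inactive means maximum activity change above -50%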;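 further: thallium influx rate constant from kinetic fluorescence after stimulation buffer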
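Thallium flux via FluxOr fluorescence (Red40 quencher, 45 min loading) in U2OS cells virally expressing the KCNH2 3.1 isoform (1.77 x 10^8 /mL virus, overnight at 37 C). Rate constants from 2-min kinetic reads post-stimulation, normalised to positive and negative controls.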
USP1-UAF1 inh = blocks the human USP1/UAF1 deubiquitinase complex. 390,000 compounds, 0.23% hits. recombinant USP1/UAF1, Ub-Rhodamine cleavage fluorescence. O94782. Potency, µM (series often up to 57.1 µM), inactives show at the top dose activity change, negative = inhibition, usual class: inhibitors; active means well fitted inhibition curve with a large enough effect; inconclusive means small, poorly fitted or top-dose-only effect; inactive means no such curve, though single readings can be large or run the other way; further: potency means the concentration at half of the fitted maximal effect; nearly all actives have a fitted effect of over 60% in size
Target sequence (O94782 whole entry, looked up): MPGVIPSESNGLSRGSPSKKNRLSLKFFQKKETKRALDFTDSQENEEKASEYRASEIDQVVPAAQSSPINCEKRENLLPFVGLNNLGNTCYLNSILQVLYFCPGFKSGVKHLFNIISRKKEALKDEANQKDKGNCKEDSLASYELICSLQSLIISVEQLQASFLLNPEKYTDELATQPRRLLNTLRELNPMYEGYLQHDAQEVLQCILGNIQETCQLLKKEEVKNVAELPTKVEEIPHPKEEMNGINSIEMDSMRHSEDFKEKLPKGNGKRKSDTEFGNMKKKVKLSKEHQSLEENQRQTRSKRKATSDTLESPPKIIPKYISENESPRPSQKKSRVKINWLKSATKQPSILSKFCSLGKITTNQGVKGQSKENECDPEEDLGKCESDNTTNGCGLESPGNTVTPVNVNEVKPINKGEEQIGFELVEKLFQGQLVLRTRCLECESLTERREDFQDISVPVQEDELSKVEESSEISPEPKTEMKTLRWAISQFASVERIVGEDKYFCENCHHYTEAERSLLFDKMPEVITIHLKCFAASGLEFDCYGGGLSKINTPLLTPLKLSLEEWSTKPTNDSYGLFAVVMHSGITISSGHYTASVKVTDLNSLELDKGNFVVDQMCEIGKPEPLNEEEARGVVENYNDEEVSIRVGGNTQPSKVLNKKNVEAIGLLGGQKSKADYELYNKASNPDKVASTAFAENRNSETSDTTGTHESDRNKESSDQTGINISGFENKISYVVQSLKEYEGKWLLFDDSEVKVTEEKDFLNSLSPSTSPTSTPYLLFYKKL
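High-throughput fluorogenic screen: 1nM USP1/UAF1 complex, Ub-Rho substrate 150nM final, 50mM HEPES pH 7.8 with 0.5mM EDTA, 0.1 mg/ml BSA, 1mM TCEP and 0.01% Tween-20.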
FBPA coupling cs = inhibits coupling enzyme system, counter-screen for aldolase hits; coupling enzyme system counterscreen, AmpLite Red fluorescence; activity change, negative = inhibition, % at 58.2 µM, hits read low; 290,000 compounds, 0.67% hits; in the data active means activity change below about -30%
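Fluorescence at 525 nm excitation and 598 nm emission measured inhibition of the coupled detection system without aldolase. Compounds (at 57.5 uM final) were preincubated 10 min at room temperature with coupling enzyme reagent before a 20 min substrate/AmpLite Red step.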
KCNH2 WT inh = inhibitors of human wildtype KCNH2 potassium channel; activity change, % at 1.84 µM; 340,000 compounds, 0.37% hits; U2OS, BacMam KCNH2, thallium flux FluxOr; stronger effect = lower value; Q12809;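 active means maximum activity change below -70%; inconclusive means maximum activity change between -70% and -50%; inactive means maximum activity change above -50%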
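U2OS cells were transduced with wild-type KCNH2 virus (2.03 x 10^8 / mL) for 4 h at room temperature, then cultured overnight at 37 C. Thallium flux was read with FluxOr dye. Rate constants were normalized to DMSO controls.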
The depositor's hits bear a star; i = inactive; ? = inconclusive; / = no result given; [ ] = dose if it differs, or a comment. Shown are actives, neighbours in structure and some others; about 1.7% of the full set was active somewhere. On the % scale 0 is the no-effect control and ±100 the full control effect.

SMILES	Giardia kill	KCNH2 3.1 block	USP1-UAF1 inh	FBPA coupling cs	KCNH2 WT inh
O=C(O)c1ccnc(C(=O)O)c1	-22	-9	-14%	-72*	-8
CCCN(Cc1ccc(N(CC)CC)cc1)CC1CC1	0	14	-3%	1	6
COc1cccc(C(C[N+](=O)[O-])c2c(C)[nH]n(-c3ccccc3)c2=O)c1 (configuration not stated)	2	-4	-17%	-44*	-1
CC(C)CC(=O)N1CCN(Cc2ccc3c(c2)OCO3)CC1	14	16	-11%	0	-133*
CNc1nc(Cl)c(SC)c(NC2CCCCC2)n1	-15	/	-10%	2	-13
CC(c1nccs1)N(C)C(=O)c1ccc(OC2CCN(CCc3ccccc3)CC2)cc1 (configuration not stated)	5	-2	-4%	0	42
Cc1ccc(-n2c(=O)c3c(c4cc(C)ccc4n3C)n(CC(=O)c3ccc(Cl)cc3)c2=O)cc1	/	/	-17%	/	/
CCc1ccc(N=C2NC(=O)CC(C(=O)Nc3ccc(OC)cc3)S2)cc1 (configuration not stated)	/	/	-8%	/	/
COc1cccc(/C=N/NC(=O)c2cccc3ccccc23)c1	-6	-15	-8%	-1	-17
CN1CCc2nc(SCC(=O)Nc3ccc(OC(F)(F)F)cc3)c(C#N)c(-c3cccs3)c2C1	-1	-39	6%	-51*	35
COc1ccc(OC)c(NC(=O)c2nc(S(=O)(=O)Cc3ccc(F)cc3)ncc2Cl)c1	/	/	-21%	/	/
Cc1[nH]n(S(=O)(=O)Cc2ccccc2)c(=O)c1N=Nc1ccccc1Cl	-89*	-4	-14%	6	5
COc1ccc(-c2csc3nc(C)nc(N4CCC(C)CC4)c23)cc1OC	-2	-137*	-14%	1	6
Cc1cc(C)cc(NC(=O)NNC(=O)c2cc3occc3[nH]2)c1	9	-9	-21%	-2	-46
Cc1cc(NC(=O)COC(=O)CC2CCCC2)c([N+](=O)[O-])cc1C	-28	-72*	-12%	/	-13
CCC(CC)C(=O)Nc1c2c(nn1-c1ccc(F)cc1)CS(=O)(=O)C2	-5	-81*	-20%	4	3
Clc1nnc(NC2CCCCC2)c(Cl)c1Cl	/	-77*	-27%	/	11
CCCCNc1c(-c2ccc(SC(C)CC)c(OC)c2)nc2ccc(Cl)cn12 (configuration not stated)	-12	-5	?	/	-238*
CCN(CC(=O)NCc1ccc(F)cc1)C(=O)/C=C/c1cccs1	9	2	8%	1	8
Cc1cc(O)c(C(C)C)cc1N=Cc1ccccc1O	-4	-47	?	-51*	14
CC1(C)Cc2c(sc(NC(=O)COc3ccc(Cl)cc3)c2C(N)=O)C(C)(C)N1	36	-73*	-22%	/	16
O=C(Nc1nc2cc3c(cc2s1)OCCO3)c1ccc([N+](=O)[O-])o1	-89*	1	-28%	/	-5
Cc1ccc(-c2ccccc2NC(=O)CCl)o1	-16	-3	-20%	-50*	0
COC(=O)c1scc(-c2ccc(C)cc2)c1S(=O)(=O)Nc1cc(Cl)ccc1C	/	/	-21%	/	/
COc1ccc(-n2nc3cc(N)c(Br)cc3n2)cc1	-11	-10	-29%	-2	0
SMILES	Giardia kill	KCNH2 3.1 block	USP1-UAF1 inh	FBPA coupling cs	KCNH2 WT inh
O=C(Nc1cccc(O)c1)c1ccc([N+](=O)[O-])cc1Cl	-1	-10	-9%	-1	-5
O=C(NC1CCCC1)c1ccc(CSc2nc3cccnc3n2Cc2ccccc2F)cc1	/	/	-10%	/	/
O=C(NCCN1CCOCC1)c1cc(-c2cccs2)on1	9	-172*	-4%	3	-11
O=c1[nH]c2c(s1)C(c1ccco1)C1C3CCC(C3)C1S2 (configuration not stated)	-5	-3	-17%	-44*	-1
COc1ccc(N=Cc2c(O)ccc3ccccc23)cc1	9	-2	?	-23	12
O=C(NNc1ccccc1F)c1sccc1Cl	-19	/	/	/	/
O=c1ccc2ccc(OS(=O)(=O)O)cc2o1	/	/	/	3	/
Cn1c(SCC(=O)N2CCN(c3ccccc3)CC2)nnc1-c1ccco1	8	5	-21%	3	-77*
Cc1ccc(-c2noc(CSc3nnc(Cc4ccccc4)n3-c3ccc(Cl)cc3)n2)cc1	2	-74*	-13%	0	4
CCc1c(CN2CCN(c3cccc(C)c3C)CC2)csc1C	/	/	-22%	/	/
COc1ccc(CC(=O)NCc2nn(-c3ccccc3)nc2C)cc1OC	13	-180*	-13%	2	0
COc1ccc(OC)c(NC(=O)CCc2c(C)nc3c(c(C)nn3C(C)(C)C)c2C)c1	/	/	-23%	/	/
CS(=O)(=O)c1ccc(Cl)c(NC(=O)CN2CCN(S(=O)(=O)/C=C/c3ccccc3)CC2)c1	7	-84*	-13%	/	26
CCN(CC)C1=CC2=CC(=C(C#N)C#N)CCC2CC1 (configuration not stated)	6	-97*	i[2.29 µM]	-6	-50
CCc1ccccc1NC(=O)C1(S(=O)(=O)c2ccc(Cl)cc2)CC1	/	/	-23%	/	/
CN(C)c1cccc2c1c(NC(=O)c1ccc(Cl)cc1)nn2C	14	-4	?	-37*	-4
CCN1/C(=c2/s/c(=C3/C(=O)N(c4ccccc4)N=C3C)n(CC)c2=O)C=Cc2ccccc21	-13	-14	-13%	/	-7
NC(=O)COc1ncnc2scc(-c3ccc(F)cc3)c12	-5	-8	-6%	0	-10
Cc1ccc(/C=N/NC(=O)c2cccc(S(=O)(=O)Nc3ccccc3Cl)c2)s1	-19	-18	-19%	-34*	15
C=CCNC(=S)Nc1cccc2ccccc12	9	?	1%	-51*	-20

Assay outcomes deposited in PubChem by National Center for Advancing Translational Sciences (NCATS).
